Bioassay records: PubChem, National Center for Advancing Translational Sciences (NCATS)
An excerpt weighted towards active compounds, which were near 7.7% of everything screened.
Giardia FBPA inh = blocks Giardia fructose-bisphosphate aldolase activity. purified Giardia FBPA. Potency, µM (titrated, usually from 59.6 µM), hits mostly inhibitors. 290,000 compounds, 0.71% hits. AID 2451; also: nearly all actives have a fitted effect of over 55% in size
Target sequence (A8B2U2 whole entry, looked up): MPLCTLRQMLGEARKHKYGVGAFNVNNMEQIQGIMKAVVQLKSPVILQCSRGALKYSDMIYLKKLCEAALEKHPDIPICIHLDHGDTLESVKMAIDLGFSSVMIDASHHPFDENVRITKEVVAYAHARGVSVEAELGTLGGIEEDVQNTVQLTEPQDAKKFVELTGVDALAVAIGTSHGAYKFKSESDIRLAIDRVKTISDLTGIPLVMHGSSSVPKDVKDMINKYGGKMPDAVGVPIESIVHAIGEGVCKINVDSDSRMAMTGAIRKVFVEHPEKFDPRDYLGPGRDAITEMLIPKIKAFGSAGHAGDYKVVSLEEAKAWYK
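40 nM FBPA preincubated 10 min at RT with compound (up to 57.5 uM final), then substrate plus GAPDH/TPI/NAD/arsenate coupling and diaphorase/resazurin added. Fluorescence read after 20 min at RT, 525/598 nm.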
Sm TGR inh = S. mansoni TGR enzyme inhibition. Potency, µM (top dose mostly 114 µM), usual class: inhibitors. 360,000 compounds, 3% hits. purified TGR, DTNB reduction, TNB absorbance 405 nm; also: nearly all actives have a fitted effect of over 60% in size
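First, TGR (20 nM dispensed) and NADPH were mixed with compound. Second, a 15 min room-temperature incubation followed. Third, further NADPH and then DTNB were added to start the reaction. Finally, TNB absorbance was monitored kinetically.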
HCMV antiviral = human cytomegalovirus inhibition; HFF cells, HCMV-luciferase reporter, 72 h; hits give low values; activity change, negative = inhibition, % at 57.5 µM; 410,000 compounds, 4.5% hits; AID 1259415; in the data active = activity change below about -60%; inconclusive = no clear call, values can overlap the other calls; inactive = above about -39%
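Two-dose cell screen: HFF monolayers treated with compounds and infected with luciferase-expressing HCMV at 1 PFU/cell, 72 h at 37C, then lysed for luciferase measurement.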
Tb PYK inh = inhibitors of Trypanosoma brucei pyruvate kinase | TbPYK enzyme, Kinase-Glo Plus ATP luminescence, 45 min | Potency, µM (highest dose often 76.8 µM), most hits filed as inhibitors | 410,000 compounds, 0.12% hits; also: nearly all actives have a fitted effect of over 50% in size
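In this concentration-response screen, enzyme-free wells defined baseline while DMSO plates tracked drift. Each reaction combined TbPYK, substrate, compound and 130 uM ADP for 45 min at room temperature. Kinase-Glo Plus luminescence gave the signal.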
RE007 growth inh = less growth of the S. pombe RE007 Vpr strain | S. pombe RE007 Vpr strain, BacTiter-Glo ATP luminescence, 24 h | Potency, µM (top dose mostly 92.2 µM), most hits filed as inhibitors | 360,000 compounds, 0.21% hits | AID 651644; active = well fitted falling curve with a large enough effect; inconclusive = small, poorly fitted or top-dose-only effect; inactive = no such curve, though single readings can be large or run the other way; also: nearly all actives have a fitted effect of over 50% in size
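Fission yeast RE007 carrying one integrated HIV-1 vpr copy, seeded at OD 0.01 in PMG+AL medium with 23 nL pinned compound. Grown 24 h at 30 degrees; viability read by BacTiter-Glo luminescence after 5 min.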
FMDV inh = foot and mouth disease virus antiviral activity; FMDV antiviral cell-based qHTS; Potency, µM (top dose mostly 57.9 µM), usual class: inhibitors; 410,000 compounds, 1.2% hits; calls by dose curve; tested in HEK293T cells; also: read-out not given here; nearly all actives have a fitted effect of over 45% in size
Hits are given with their value; n = inactive; u = inconclusive; x = not tested or not shown. Unless noted, calls follow the shape of the dose curve; as a rule, active = well fitted curve in the direction sought with a large enough effect; inconclusive = small, poorly fitted or top-dose-only effect, or another doubt; inactive = no such curve, though single readings can be large; an effect the other way counts as inactive or inconclusive.

SMILES	Giardia FBPA inh	Sm TGR inh	HCMV antiviral	Tb PYK inh	RE007 growth inh	FMDV inh
CS(=O)(=O)N1CCN(c2ccnc3cc(Cl)ccc23)CC1	n	n	n	n	n	n
CN(C)c1ccc(C(=C2C=CC(=[N+](C)C)C=C2)c2ccc(N(C)C)cc2)cc1	15.8µM	x	x	u	x	17.8µM
C=CCNC(=S)Nc1ccc2cn[nH]c2c1	u	39.8µM	n	n	n	n
CCOc1cccc(/C=N/N2CCN(c3ccc(Cl)cc3)CC2)c1O	n	n	-94.3	n	n	u
CCN1CCN(C(=O)c2sc3ncnc(NCC4CCCO4)c3c2C)CC1 (stereo unspecified)	x	x	x	x	x	n
COc1ccc(C(=O)Oc2c(CN3CCOCC3)cc(Cl)c3cccnc23)cc1	n	n	-75.1	n	n	n
O=C(CSc1nc2cc(Cl)ccc2s1)c1ccco1	u	n	n	n	n	n
CCNC(=O)/C(=C/c1ccco1)NC(=O)/C=C/c1ccccc1	n	39.8µM	n	n	n	n
CC(C)(C)OC(=O)NCCc1nnc(SCc2ccccc2Cl)o1	n	n	n	n	n	n
CC(=O)c1cccc(NS(=O)(=O)c2cccc(S(=O)(=O)c3ccc(Br)cc3)c2)c1	x	13µM	u	n	x	u
COc1cccc(Nc2nc(NCC3CCCO3)c3ccccc3n2)c1 (stereo unspecified)	n	n	u	n	n	20µM
COc1cccc(CN(CC(=O)NCc2ccco2)C(=O)CNS(=O)(=O)c2ccccc2)c1	n	n	-61	n	n	n
Oc1ccc(/C=N/NC(=S)NCc2ccco2)cc1	n	n	n	n	n	n
O=C(O)CCC(=O)c1ccc2c(c1)OCCO2	n	n	n	n	n	n
CCn1c(SCC(=O)N/N=C/c2ccc(C)o2)nnc1-c1ccc(C)cc1	n	n	n	n	n	n
c1ccc(-c2nc(-c3ccncc3)no2)cc1	n	n	n	n	n	n
COc1ncccc1C(=O)NC1CCCc2c1cnn2-c1cc(C)cc(C)c1 (stereo unspecified)	n	n	-61	n	n	n
CCCc1ccc(Oc2cn[nH]c2-c2ccc(O)cc2O)cc1	n	n	-68	n	u	n
Cc1cccc(N=C2NC(=O)/C(=C/c3cccnc3)S2)c1	n	n	u	n	n	n
S=C(Nc1cccc(Cl)c1)N(CCCN1CCCC1)Cc1cccn1Cc1ccc(Cl)cc1	n	n	-79	n	n	n
CN(C)S(=O)(=O)c1cccc(NC(=O)CSc2nc3c(cc2C#N)C(=O)CC(C)(C)C3)c1	n	n	-80	n	n	20µM
Cc1cccc(CS(=O)(=O)c2ncc(Cl)c(C(=O)Nc3c(C)cccc3C)n2)c1	x	7.1µM	u	n	n	n
Cc1ccc(CN(C)C(=O)C2CCCN2C(=O)c2cccs2)o1 (stereo unspecified)	n	7.9µM	n	u	n	n
COc1cc(NS(=O)(=O)c2ccc(NC(=S)NC(=O)c3ccc(F)cc3)cc2)nc(OC)n1	n	31.6µM	n	n	n	n
C=CCN1C(=O)/C(=C\c2ccc(N3CCOCC3)o2)C(=O)NC1=S	n	50µM	n	u	x	n
SMILES	Giardia FBPA inh	Sm TGR inh	HCMV antiviral	Tb PYK inh	RE007 growth inh	FMDV inh
O=C(Nc1c(O)c2ccccc2oc1=O)c1ccccc1Cl	x	n	n	n	x	n
Cc1ccc(S(=O)(=O)c2[nH]c(-c3ccccc3)nc2SC(C)C(=O)O)cc1 (stereo unspecified)	x	n	n	n	x	n
CC(=O)c1cccc(-c2cnc3ccc(-c4cccc(Oc5ccccc5)c4)nn23)c1	x	x	n	x	x	x
CCN(CC)CCNC(=O)c1ccc(NC(=O)c2cn(-c3ccc(F)cc3)nc2-c2cccc(OC)c2)cc1	n	n	-66	n	n	n
CCOc1cc(CNC(=O)c2ccc(Cn3c(=O)c4cccn4c4cccnc43)cc2)ccc1OC	x	n	n	n	x	n
COc1ccc(CN(C)C(=O)c2cccc(C(=O)N(C)Cc3ccc(OC)cc3)c2)cc1	n	n	-71.3	n	n	n
COc1ccc(-c2nc(-c3ccc(NC(=O)c4ccncc4)cc3)no2)cc1OC	n	n	x	n	n	8.91µM
CCN(CC)CCn1c(=N)n(CC(O)COc2cccc(C)c2)c2ccccc21 (stereo unspecified)	u	n	u	n	n	u
Cc1ccc(NC2=C(N3CCCCC3)C(=O)c3ccccc3C2=O)cc1	u	12.6µM	-103.2	n	n	x
CCC1CCCCN1CCCNC(=O)CS(=O)Cc1nc(-c2ccc(OC)c(OC)c2)oc1C (stereo unspecified)	x	n	n	n	n	n
O=C1c2oc3ccccc3c(=O)c2C(c2cccnc2)N1CCCN1CCOCC1 (stereo unspecified)	n	45µM	n	n	n	n
O=C(O)c1cccc(NC(=S)NC(=O)c2ccc(-c3ccccc3)cc2)c1	n	x	n	n	n	n
CCOCCCNC(=O)c1ccc(-c2nc(CS(=O)(=O)c3ccccc3)c(C)o2)cc1	x	u	n	n	x	u
Cc1ccc(N=c2c([N+](=O)[O-])nn(-c3ccccc3)n2O)c(C)c1	n	31.6µM	n	n	n	n
O=C(NCc1ccco1)c1cccs1	n	35µM	n	n	n	n
Cc1ccccc1NC(=O)CSc1ncc2c(n1)-c1ccccc1N(C)S2(=O)=O	x	n	n	n	x	n
CC(=O)NS(=O)(=O)c1ccc(NC(=S)NC(=O)c2ccco2)cc1	n	n	n	n	n	n
Cc1cccc(-c2nc(CS(=O)CC(=O)NCc3ccco3)c(C)o2)c1 (stereo unspecified)	n	u	n	n	n	n
O=[N+]([O-])c1nn(-c2ccc3c(c2)OCCO3)n(O)c1=Nc1ccccc1	u	n	-94.8	n	n	7.94µM
CCNC(=O)Oc1ccc[nH]c1=O	3.97µM	u	n	n	x	n
COC(=O)N[C@@H](c1cccc(F)c1)[C@@H](C)[N+](=O)[O-]	n	x	x	x	x	x
O=C(N[C@H]1CC[C@@]23CCCN2C(=O)CCC[C@H]3[C@H]1Cc1ccccc1)c1cccnc1	x	x	n	x	x	x
CCn1c(SCC(=O)N/N=C/C=C/c2ccco2)nc2ccccc21	n	14.1µM	n	n	n	n
Oc1ccccc1Nc1nc(NCC2CCCO2)c2ccccc2n1 (stereo unspecified)	n	n	n	n	n	u
CC(C)C1Nc2ccc(S(N)(=O)=O)cc2C2C=CCC21 (stereo unspecified)	n	13µM	n	n	n	n
CC12CC[C@H]3[C@@H](CCC4(O)C[C@H](O)CCC34/C=N/NC(=O)c3ccccc3[N+](=O)[O-])C1(O)CCC2C1=CC(=O)OC1 (stereo partly specified)	n	n	-78	n	n	n
Cn1cccc1C(=O)N1CCC2(CC1)CCN(c1ccc(-c3ccccc3)cc1)CC2	n	x	x	n	x	n
